Measurements: article PMC7862700, “An all-to-all approach to the identification of sequence-specific readers for epigenetic DNA modifications on cytosine”

Experiments:
Test in all cases: DAPPL (digital affinity profiling via proximity ligation, sequencing); 10 mM Tris-HCl pH 7.5, 50 mM NaCl, 1 mM DTT, 4% glycerol, room temperature, 30 min; GST-TFs on glutathione beads, 16-mer random dsDNA library, 0.1% formaldehyde crosslink after washing; high values mean tight binding
[1] = molecular target: T1, FEV (Homo sapiens, UniProt Q99581 1-238); details: protein: recombinant; tags: N-terminal GST; dsDNA, one strand shown
T1 sequence: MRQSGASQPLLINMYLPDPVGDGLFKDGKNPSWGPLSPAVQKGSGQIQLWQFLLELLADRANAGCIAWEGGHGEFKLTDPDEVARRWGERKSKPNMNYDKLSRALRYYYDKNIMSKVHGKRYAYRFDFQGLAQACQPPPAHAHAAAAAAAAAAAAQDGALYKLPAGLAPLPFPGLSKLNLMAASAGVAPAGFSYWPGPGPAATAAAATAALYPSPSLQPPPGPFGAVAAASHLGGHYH
Outline: (§1)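 Pools of DNA-barcoded human transcription factors, expressed in yeast as GST fusions on glutathione beads and combined with a tag-only sample, were incubated with 200 nmole of a 16-mer random double-stranded DNA library. Incubation took 30 min at room temperature in Tris/NaCl/DTT/glycerol buffer and was followed by washing, 0.1% formaldehyde crosslinking, proximity ligation (BsaI/T4 ligase, 1 h, 37 °C), PCR amplification and sequencing on an Illumina NextSeq500. Binding signal is the ratio of a hexamer's read frequency for a factor to its frequency for the tag-only sample.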

[2] = molecular target: ETV5 (Homo sapiens, UniProt P41161 1-510); details: protein: recombinant; tags: N-terminal GST; dsDNA, one strand shown
Outline: as §1

[3] = molecular target: HSF1 (Homo sapiens, UniProt Q00613 1-529); details: protein: recombinant; tags: N-terminal GST; chain copies: 3; dsDNA, one strand shown
Outline: as §1

[4] = molecular target: T2, SPIC (Homo sapiens, UniProt Q8N5J4 1-248); details: protein: recombinant; tags: N-terminal GST; dsDNA, one strand shown
T2 sequence: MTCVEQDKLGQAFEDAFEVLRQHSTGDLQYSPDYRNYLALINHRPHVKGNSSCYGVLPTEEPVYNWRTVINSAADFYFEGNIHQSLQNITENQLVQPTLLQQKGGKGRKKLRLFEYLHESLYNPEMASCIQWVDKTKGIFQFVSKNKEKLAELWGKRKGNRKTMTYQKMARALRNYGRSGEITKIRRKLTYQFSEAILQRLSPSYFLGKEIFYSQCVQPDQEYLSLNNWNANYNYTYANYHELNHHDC
Outline: as §1

[5] = molecular target: ELF4 (Homo sapiens, UniProt Q99607 1-663); details: protein: recombinant; tags: N-terminal GST; dsDNA, one strand shown
Outline: as §1

[6] = molecular target: T3, ELK4 (Homo sapiens, UniProt P28324-2 1-405); details: protein: recombinant; tags: N-terminal GST; dsDNA, one strand shown
T3 sequence: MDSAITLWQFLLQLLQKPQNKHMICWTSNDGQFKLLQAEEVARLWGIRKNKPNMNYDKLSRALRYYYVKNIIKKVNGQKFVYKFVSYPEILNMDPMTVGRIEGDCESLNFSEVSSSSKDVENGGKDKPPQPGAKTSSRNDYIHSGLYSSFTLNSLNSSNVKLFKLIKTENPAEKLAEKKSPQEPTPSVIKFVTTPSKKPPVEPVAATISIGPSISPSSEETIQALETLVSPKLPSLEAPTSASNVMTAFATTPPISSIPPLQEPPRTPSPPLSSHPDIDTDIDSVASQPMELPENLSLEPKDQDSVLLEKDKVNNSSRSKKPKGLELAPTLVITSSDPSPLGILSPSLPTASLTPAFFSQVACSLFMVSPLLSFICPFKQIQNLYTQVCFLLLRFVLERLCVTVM
Outline: as §1

[7] = molecular target: T4, ETV2 (Homo sapiens, UniProt O00321 1-342); details: protein: recombinant; tags: N-terminal GST; dsDNA, one strand shown
T4 sequence: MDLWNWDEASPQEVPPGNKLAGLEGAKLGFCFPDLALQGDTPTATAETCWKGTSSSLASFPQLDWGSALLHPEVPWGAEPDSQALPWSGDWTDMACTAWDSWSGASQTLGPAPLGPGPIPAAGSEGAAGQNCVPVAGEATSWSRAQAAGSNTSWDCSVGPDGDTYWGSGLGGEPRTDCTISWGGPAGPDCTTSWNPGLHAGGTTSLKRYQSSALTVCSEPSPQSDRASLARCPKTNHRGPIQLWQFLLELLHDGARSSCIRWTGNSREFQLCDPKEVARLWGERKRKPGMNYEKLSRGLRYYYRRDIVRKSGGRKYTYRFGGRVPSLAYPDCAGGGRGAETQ
Outline: as §1

[8] = molecular target: T5, ELF3 (Homo sapiens, UniProt P78545 1-371); details: protein: recombinant; tags: N-terminal GST; dsDNA, one strand shown
T5 sequence: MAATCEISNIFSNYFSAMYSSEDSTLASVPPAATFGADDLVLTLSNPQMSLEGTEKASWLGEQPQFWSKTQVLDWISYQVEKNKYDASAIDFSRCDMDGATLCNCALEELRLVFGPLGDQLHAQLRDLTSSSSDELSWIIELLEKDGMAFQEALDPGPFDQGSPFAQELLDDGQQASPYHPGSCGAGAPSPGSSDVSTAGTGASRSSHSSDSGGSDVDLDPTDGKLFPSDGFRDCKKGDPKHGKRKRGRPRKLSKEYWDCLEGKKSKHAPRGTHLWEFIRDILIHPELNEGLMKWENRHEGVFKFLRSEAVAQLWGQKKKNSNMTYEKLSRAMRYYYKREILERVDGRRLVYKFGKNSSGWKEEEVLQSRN
Outline: as §1

[9] = molecular target: CRX (Homo sapiens, UniProt O43186 1-299); details: protein: recombinant; tags: N-terminal GST; dsDNA, one strand shown
Outline: as §1

[10] = molecular target: ETV1 (Homo sapiens, UniProt P50549 1-477); details: protein: recombinant; tags: N-terminal GST; dsDNA, one strand shown
Outline: as §1

Chain of ETV1 (P50549 whole entry): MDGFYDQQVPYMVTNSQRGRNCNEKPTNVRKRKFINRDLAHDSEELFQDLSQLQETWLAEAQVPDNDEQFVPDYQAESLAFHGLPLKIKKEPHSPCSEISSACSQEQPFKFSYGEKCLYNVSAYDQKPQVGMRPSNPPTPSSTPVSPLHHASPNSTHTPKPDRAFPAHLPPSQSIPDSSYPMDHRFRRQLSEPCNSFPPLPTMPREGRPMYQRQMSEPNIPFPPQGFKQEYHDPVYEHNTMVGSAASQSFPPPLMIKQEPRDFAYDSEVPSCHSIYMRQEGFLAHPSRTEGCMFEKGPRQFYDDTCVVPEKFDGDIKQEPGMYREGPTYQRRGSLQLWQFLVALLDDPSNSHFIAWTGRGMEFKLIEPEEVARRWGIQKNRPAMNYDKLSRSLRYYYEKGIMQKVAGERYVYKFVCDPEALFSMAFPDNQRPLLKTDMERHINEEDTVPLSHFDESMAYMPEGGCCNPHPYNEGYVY
Chain of CRX (O43186 whole entry): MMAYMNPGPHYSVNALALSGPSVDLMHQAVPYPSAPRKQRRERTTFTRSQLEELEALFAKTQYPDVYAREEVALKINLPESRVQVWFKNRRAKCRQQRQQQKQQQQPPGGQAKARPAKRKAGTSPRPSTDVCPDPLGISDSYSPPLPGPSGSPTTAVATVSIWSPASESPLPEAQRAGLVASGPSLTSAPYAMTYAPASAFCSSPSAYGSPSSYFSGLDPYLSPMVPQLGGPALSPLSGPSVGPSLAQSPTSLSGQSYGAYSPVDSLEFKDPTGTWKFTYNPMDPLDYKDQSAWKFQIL
Chain of ELF4 (Q99607 whole entry): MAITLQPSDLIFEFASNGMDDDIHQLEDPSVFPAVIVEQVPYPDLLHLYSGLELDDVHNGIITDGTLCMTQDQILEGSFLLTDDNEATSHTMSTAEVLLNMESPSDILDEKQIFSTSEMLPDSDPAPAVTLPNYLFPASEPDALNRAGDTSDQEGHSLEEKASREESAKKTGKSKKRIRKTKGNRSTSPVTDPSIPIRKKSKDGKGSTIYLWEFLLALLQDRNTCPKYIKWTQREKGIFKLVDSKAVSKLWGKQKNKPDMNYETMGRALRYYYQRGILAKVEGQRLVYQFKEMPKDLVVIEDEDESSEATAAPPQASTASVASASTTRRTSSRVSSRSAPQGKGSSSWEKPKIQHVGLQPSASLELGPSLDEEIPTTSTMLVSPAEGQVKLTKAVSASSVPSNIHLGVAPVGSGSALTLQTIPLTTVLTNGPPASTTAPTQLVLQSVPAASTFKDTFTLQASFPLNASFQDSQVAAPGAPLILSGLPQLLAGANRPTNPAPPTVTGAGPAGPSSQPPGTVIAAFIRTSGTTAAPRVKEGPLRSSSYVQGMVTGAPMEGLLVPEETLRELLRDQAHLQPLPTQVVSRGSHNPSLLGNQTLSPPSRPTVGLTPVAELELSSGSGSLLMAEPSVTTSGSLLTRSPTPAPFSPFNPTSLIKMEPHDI
Chain of HSF1 (Q00613 whole entry): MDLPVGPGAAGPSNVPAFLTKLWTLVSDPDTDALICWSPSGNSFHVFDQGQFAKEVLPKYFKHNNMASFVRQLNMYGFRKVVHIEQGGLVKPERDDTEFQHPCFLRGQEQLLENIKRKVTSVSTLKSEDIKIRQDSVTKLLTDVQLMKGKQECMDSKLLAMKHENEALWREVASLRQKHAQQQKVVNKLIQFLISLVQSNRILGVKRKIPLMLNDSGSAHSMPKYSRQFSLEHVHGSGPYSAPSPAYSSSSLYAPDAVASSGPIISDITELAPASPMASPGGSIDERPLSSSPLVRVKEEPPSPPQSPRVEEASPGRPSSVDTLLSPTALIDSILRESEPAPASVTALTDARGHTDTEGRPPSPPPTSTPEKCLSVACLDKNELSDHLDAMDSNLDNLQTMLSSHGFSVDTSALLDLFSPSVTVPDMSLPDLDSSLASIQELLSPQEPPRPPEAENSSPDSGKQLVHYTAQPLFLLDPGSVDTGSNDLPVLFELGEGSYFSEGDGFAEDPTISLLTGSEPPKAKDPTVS
Chain of ETV5 (P41161 whole entry): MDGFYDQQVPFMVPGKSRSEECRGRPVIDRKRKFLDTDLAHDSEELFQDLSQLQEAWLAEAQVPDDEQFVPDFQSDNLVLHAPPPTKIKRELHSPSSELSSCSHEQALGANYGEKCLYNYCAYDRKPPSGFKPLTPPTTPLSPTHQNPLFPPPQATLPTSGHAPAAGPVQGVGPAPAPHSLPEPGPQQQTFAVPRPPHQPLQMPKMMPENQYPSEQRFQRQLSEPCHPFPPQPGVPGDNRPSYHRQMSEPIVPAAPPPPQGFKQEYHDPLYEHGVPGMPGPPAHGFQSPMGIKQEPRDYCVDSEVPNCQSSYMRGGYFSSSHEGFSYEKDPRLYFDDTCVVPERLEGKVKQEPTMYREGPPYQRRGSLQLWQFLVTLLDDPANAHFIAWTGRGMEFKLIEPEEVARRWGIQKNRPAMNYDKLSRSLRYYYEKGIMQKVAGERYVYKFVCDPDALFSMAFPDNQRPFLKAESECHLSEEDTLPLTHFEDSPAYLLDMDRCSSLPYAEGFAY

| Sequence | binding signal [1] | binding signal [2] | binding signal [3] | binding signal [4] | binding signal [5] | binding signal [6] | binding signal [7] | binding signal [8] | binding signal [9] | binding signal [10] |
| --- | --- | --- | --- | --- | --- | --- | --- | --- | --- | --- |
| CCATTA | 1.07 fold enrichment (6-mer frequency, TF over GST control) | 1.06 fold enrichment (6-mer frequency, TF over GST control) | 1.11 fold enrichment (6-mer frequency, TF over GST control) | 1.16 fold enrichment (6-mer frequency, TF over GST control) | 1.12 fold enrichment (6-mer frequency, TF over GST control) | 1.24 fold enrichment (6-mer frequency, TF over GST control) | 1.15 fold enrichment (6-mer frequency, TF over GST control) | 1.21 fold enrichment (6-mer frequency, TF over GST control) | 1.32 fold enrichment (6-mer frequency, TF over GST control) | 1.16 fold enrichment (6-mer frequency, TF over GST control) |
| CGATCC | 1.2 fold enrichment (6-mer frequency, TF over GST control) | 1.19 fold enrichment (6-mer frequency, TF over GST control) | 1.31 fold enrichment (6-mer frequency, TF over GST control) | 1.11 fold enrichment (6-mer frequency, TF over GST control) | 1.21 fold enrichment (6-mer frequency, TF over GST control) | 1.11 fold enrichment (6-mer frequency, TF over GST control) | 1.19 fold enrichment (6-mer frequency, TF over GST control) | 1.08 fold enrichment (6-mer frequency, TF over GST control) | 1.27 fold enrichment (6-mer frequency, TF over GST control) | 1.25 fold enrichment (6-mer frequency, TF over GST control) |
| GACTTT | 1.14 fold enrichment (6-mer frequency, TF over GST control) | 1.22 fold enrichment (6-mer frequency, TF over GST control) | 1.4 fold enrichment (6-mer frequency, TF over GST control) | 1.21 fold enrichment (6-mer frequency, TF over GST control) | 1.22 fold enrichment (6-mer frequency, TF over GST control) | 1.17 fold enrichment (6-mer frequency, TF over GST control) | 1.1 fold enrichment (6-mer frequency, TF over GST control) | 1.1 fold enrichment (6-mer frequency, TF over GST control) | 1.37 fold enrichment (6-mer frequency, TF over GST control) | 1.24 fold enrichment (6-mer frequency, TF over GST control) |
| GCTCAT | 1.2 fold enrichment (6-mer frequency, TF over GST control) | 1.19 fold enrichment (6-mer frequency, TF over GST control) | 1.15 fold enrichment (6-mer frequency, TF over GST control) | 1.32 fold enrichment (6-mer frequency, TF over GST control) | 1.18 fold enrichment (6-mer frequency, TF over GST control) | 1.3 fold enrichment (6-mer frequency, TF over GST control) | 1.39 fold enrichment (6-mer frequency, TF over GST control) | 1.34 fold enrichment (6-mer frequency, TF over GST control) | 1.35 fold enrichment (6-mer frequency, TF over GST control) | 1.22 fold enrichment (6-mer frequency, TF over GST control) |
| TTGTCC | 1.34 fold enrichment (6-mer frequency, TF over GST control) | 1.42 fold enrichment (6-mer frequency, TF over GST control) | 1.16 fold enrichment (6-mer frequency, TF over GST control) | 1.3 fold enrichment (6-mer frequency, TF over GST control) | 1.26 fold enrichment (6-mer frequency, TF over GST control) | 1.29 fold enrichment (6-mer frequency, TF over GST control) | 1.56 fold enrichment (6-mer frequency, TF over GST control) | 1.24 fold enrichment (6-mer frequency, TF over GST control) | 1.16 fold enrichment (6-mer frequency, TF over GST control) | 1.23 fold enrichment (6-mer frequency, TF over GST control) |
| AGCCCT | 1.14 fold enrichment (6-mer frequency, TF over GST control) | 1.08 fold enrichment (6-mer frequency, TF over GST control) | 1.09 fold enrichment (6-mer frequency, TF over GST control) | 1.25 fold enrichment (6-mer frequency, TF over GST control) | 1.06 fold enrichment (6-mer frequency, TF over GST control) | 1.14 fold enrichment (6-mer frequency, TF over GST control) | 1.18 fold enrichment (6-mer frequency, TF over GST control) | 1.1 fold enrichment (6-mer frequency, TF over GST control) | 1.25 fold enrichment (6-mer frequency, TF over GST control) | 1.05 fold enrichment (6-mer frequency, TF over GST control) |
| CCTTAT | 1.4 fold enrichment (6-mer frequency, TF over GST control) | 1.41 fold enrichment (6-mer frequency, TF over GST control) | 1.35 fold enrichment (6-mer frequency, TF over GST control) | 1.33 fold enrichment (6-mer frequency, TF over GST control) | 1.47 fold enrichment (6-mer frequency, TF over GST control) | 1.45 fold enrichment (6-mer frequency, TF over GST control) | 1.39 fold enrichment (6-mer frequency, TF over GST control) | 1.37 fold enrichment (6-mer frequency, TF over GST control) | 1.77 fold enrichment (6-mer frequency, TF over GST control) | 1.62 fold enrichment (6-mer frequency, TF over GST control) |
